Screens deposited in PubChem BioAssay by National Center for Advancing Translational Sciences (NCATS).
TDP1 cell CPT – growth inhibition of DT40 Tdp1-/-;hTDP1 cells with camptothecin (screen for TDP1 inhibitors); chicken DT40 Tdp1-/-;hTDP1 cells + 20 nM CPT, ATP luminescence, 48 h; Potency, µM (doses to about 46.2 µM), hits mostly inhibitors; 420,000 tested, 12% active; further: nearly all actives have a fitted effect of over 55% in size
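Chicken DT40 Tdp1-/- cells stably complemented with human TDP1 were seeded at 400 cells/well in medium containing 20 nM camptothecin, exposed to pin-transferred compounds, and grown at 37 °C for at least 48 hr. Viability was read as ATP luminescence.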
TDP1 cell noCPT – qHTS for Inhibitors of human tyrosyl-DNA phosphodiesterase 1 (TDP1): qHTS in cells in absence of CPT | DT40 Tdp1-/- hTDP1 cells, no CPT, ATP luminescence, 48 h | Potency, µM (top dose mostly 46.2 µM), hits mostly inhibitors | 420,000 tested, 15% active | AID 686978, 2013; further: nearly all actives have a fitted effect of over 55% in size
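Luminescent ATP content (CellTiter-Glo) served as the growth readout. Knockout chicken DT40 cells expressing human TDP1 were exposed to compounds without camptothecin for a minimum 48 hr at 37 °C.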
ClpP mod – qHTS Assay for Activators of ClpP; Potency, µM (highest dose often 57.5 µM); ATP-dependent Clp protease proteolytic subunit (Bacillus subtilis (strain 168)), P80244; purified B. subtilis ClpP, FRET peptide cleavage, 20 min; 340,000 tested, 1.9% active; AID 651965, 2013; active means well fitted falling curve with a large enough effect; inconclusive means small, poorly fitted or top-dose-only effect; inactive means no such curve, though single readings can be large or run the other way; further: the source files actives as falling curves though it sought activators and does not explain the sign; nearly all actives have a fitted effect of over 65% in size
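ClpP 10 microg/mL final, pH 8 Tris/KCl buffer with BSA, glycerol, Tween-20; compound pinned in; FRET-FV substrate; RT 20 min; Ex320/Em430; ΔFRET vs ADEP 5.8 microM, DMSO, no enzyme.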
TDP1 block – TDP1 (human) enzyme inhibition. AID 485290. 350,000 tested, 0.28% active. Potency, µM (doses to about 130 µM), usual class: inhibitors. recombinant TDP1, AlphaScreen DNA substrate cleavage. Q9NUW8; further: nearly all actives have a fitted effect of over 40% in size
Target sequence (Q9NUW8 whole entry, looked up): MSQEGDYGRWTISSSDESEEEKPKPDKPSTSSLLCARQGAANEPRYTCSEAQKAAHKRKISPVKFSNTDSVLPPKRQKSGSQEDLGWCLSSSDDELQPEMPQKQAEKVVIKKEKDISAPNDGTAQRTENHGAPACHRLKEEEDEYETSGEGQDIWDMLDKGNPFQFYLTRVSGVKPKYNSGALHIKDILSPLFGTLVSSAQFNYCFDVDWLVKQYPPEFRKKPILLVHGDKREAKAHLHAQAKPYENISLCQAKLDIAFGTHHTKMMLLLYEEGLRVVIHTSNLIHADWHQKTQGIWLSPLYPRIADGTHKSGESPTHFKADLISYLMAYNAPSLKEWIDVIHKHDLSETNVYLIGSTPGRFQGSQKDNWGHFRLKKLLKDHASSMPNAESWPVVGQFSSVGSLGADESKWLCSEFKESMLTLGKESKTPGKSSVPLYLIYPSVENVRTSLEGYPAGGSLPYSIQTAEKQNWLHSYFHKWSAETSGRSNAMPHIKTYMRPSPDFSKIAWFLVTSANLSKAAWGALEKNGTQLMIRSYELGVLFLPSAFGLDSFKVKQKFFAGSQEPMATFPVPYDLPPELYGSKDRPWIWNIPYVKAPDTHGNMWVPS
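Compounds were preincubated with Tdp1 (1 nM final) for 15 min at room temperature before substrate (15 nM final) started a 5 min reaction; beads (10 ug/ml final) were then added for 10 min before AlphaScreen detection.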
Numbers stand for hits; n = inactive; u = inconclusive; x = not tested or not shown; [ ] = remark or other dose. Rows were chosen to be rich in hits. Some 17% of all compounds tested hit in one or more screens of this group. Unless noted, the call rests on the fitted dose curve; in most records, active means well fitted curve in the direction sought with a large enough effect; inconclusive means small, poorly fitted or top-dose-only effect, or another doubt; inactive means no such curve, though single readings can be large; an effect the other way counts as inactive or inconclusive.

SMILES	TDP1 cell CPT	TDP1 cell noCPT	ClpP mod	TDP1 block
CCOC(=O)c1c(NC(=O)c2ccc(S(=O)(=O)N(C)C3CCCCC3)cc2)sc2c1CCN(C(C)C)C2	12µM	7.3µM	n	n
Cc1nc(CC(=O)N2CCC(n3c(C4CCC4)nc4cccnc43)CC2)cs1	n[9.04 µM]	n	x	x
Cc1ccc(N2CCN(C(=O)c3nn(C)c4c3CSc3ccccc3-4)CC2C)cc1 (centres undefined)	23µM	u	n	n
C[C@H](CO)N1C[C@H](C)[C@H](CN(C)C(=O)c2ccccc2)OCc2ccccc2-c2c(n(C)c3ccccc23)C1=O	u	u	n	x
c1ccc(COc2ncnc3c2ncn3CCCN2CCN(Cc3cccc4ccccc34)CC2)cc1	u	9.2µM	n	x
Cc1cc(C)cc(Oc2ccccc2/C=N\O)c1	n	n	n	n
CC1CCN(C(=O)CN2c3ccc(Br)cc3-c3ccccc3S2(=O)=O)CC1	13µM	21µM	n	n
CCOC(=O)Cc1cc(=O)n2[nH]c(-c3ccc(Cl)cc3)cc2n1	n	n	n	n
Cn1ncc2c(N3CCN(c4ccc(Cl)c(Cl)c4)CC3)ncnc21	10.3µM	7.31µM	x	n
CC(C)N(C)C	x	x	x	n
Cn1nc(C(=O)N2CCN(c3ccccc3)CC2)c2c1-c1ccccc1S(=O)(=O)C2	u	u	n	n
FC(F)(F)c1ccc(N2CCN(c3cc(-c4ccccc4)nc4ncnn34)CC2)nc1	3.7µM	3.3µM	n	n
O=C(N/N=C/c1ccc(F)cc1)c1sccc1OCc1ccc(F)cc1	16µM	18µM	n	n
O=C(CCCn1ccc2cc(S(=O)(=O)N3CCCC3)ccc21)NCc1ccc(Cl)cc1	4.61µM	2.31µM	n	n
CO[C@H]1COC(=O)C/C=C\[C@H](C)[C@@H](NS(=O)(=O)c2ccc(C)cc2)COC(=O)CCC[C@@H]1C	x	x	x	n[21 µM]
C(=C\n1nnc2ccccc21)/c1ccc[nH]1	18.4µM	23.1µM	n	x
CCOC(=O)Cn1nc2oc(=O)c(CCN3CCN(c4ccccc4OC)CC3)c(C)c2c1C	n	n	n	x
O=C(Nc1ccc(C(F)(F)F)cc1)c1cc(S(=O)(=O)N2CCCc3ccccc32)ccc1F	7.31µM	10.3µM	n	n
O=C(NN1C(=O)/C(=C/c2cccnc2)SC1=S)C(c1ccccc1)c1ccccc1	u	u	n	n
Cc1ccc(C)c(S(=O)(=O)NCc2ccc(C(=O)N3CCN(c4ccccc4)CC3)cc2)c1	u	u	u	n
COc1ccc(NS(=O)(=O)c2ccccc2C(=O)O)cc1	x	x	x	n
CC(OC(=O)CC1Sc2ccccc2NC1=O)C(=O)N(C)Cc1ccccc1 (centres undefined)	u	20.6µM	x	x
CCN(C(=O)COC(=O)C1CCC(C(C)(C)C)CC1)c1c(N)n(Cc2ccccc2)c(=O)[nH]c1=O (centres undefined)	20.6µM	16.4µM	n	x
COc1cccc(-c2ncc3ccccc3c2COC(=O)c2ccccc2C(=O)O)c1	n	u	n	n
CC(=O)N1CCN(Cc2nc3cc(NC(=O)c4ccccc4Cl)ccc3n2C)CC1	n	n	x	n
SMILES	TDP1 cell CPT	TDP1 cell noCPT	ClpP mod	TDP1 block
Cc1cc(C)cc(NC(=O)N2CCC(N3CCN(Cc4ccccc4)C(=O)C3=O)CC2)c1	n	n	n	n
CN1c2ccccc2C(O)=C(C(=O)Nc2ccccc2)S1(=O)=O	u	u	n	n
Cc1ccc(-c2nnc3n2N=C(c2ccccc2Br)CS3)cc1	11.6µM	8.2µM	n	n
COc1ccc(C(=O)NCC(c2ccco2)N2CCc3ccccc3C2)cc1 (centres undefined)	u	u	n	n
COc1ccc(S(=O)(=O)N2CCCCCC2)cc1C(=O)N1CCCC(C(F)(F)F)C1 (centres undefined)	u	u	n	n
CCC(=O)Nc1cccc(-c2nc3ccccc3o2)c1	n	n	u	n
